# From PubChem
# m-calpain inh – inhibitors of pig calpain II, primary screen, biochemical, fluorogenic peptide substrate, 1536-well | AID 1236, 2008 | inhibition, % at 16 µM | 0.37% of 220,000 active | purified calpain II, 30 min;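 active = inhibition above about 50%, limit read from the data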
# KCC2 mod – KCC2 cotransporter modulators, thallium flux, primary screen, cell-based, HEK293 KCC2, FluoZin-2 fluorescence, MLSMR; Solute carrier family 12 member 5 (Homo sapiens), Q9H2X9; KCC2 cells, thallium flux FluoZin-2 fluorescence; B-score of Tl+ flux slope (higher = more flux/activation; lower = inhibition) at 10 µM; 2.2% of 190,000 active;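 active = thallium flux slope and its plate-corrected score both differing from the plate sample mean at a set confidence after two filtering rounds, in either direction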;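 note: slope of fluorescence scaled to starting intensity during 10 to 20 s after thallium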
# Lmaj promast – Leishmania major promastigote growth inhibition, primary screen; inhibition, % at 10 µM; 9% of 200,000 active; Leishmania major promastigotes, resazurin fluorescence viability; in the data active = inhibition above about 50%;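 note: promastigotes grown with compound for 44 hours at 28 °C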
# ROMK mod – ROMK potassium channel modulators, primary screen, cell-based, thallium flux, MLSMR library; Tet-inducible ROMK, thallium flux fluorescence; actives lie on both sides; B-score at 10 µM; 2% of 130,000 active; ATP-sensitive inward rectifier potassium channel 1 (Homo sapiens), P48048; AID 1918, 2009;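 active = signal ratio slope over the read window, or its plate-corrected B-score, at least 3 SD from the plate mean, either direction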;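 note: B-score of the F/F0 ratio slope over 7 to 12 s after thallium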
# Target sequence (P48048 whole entry, looked up): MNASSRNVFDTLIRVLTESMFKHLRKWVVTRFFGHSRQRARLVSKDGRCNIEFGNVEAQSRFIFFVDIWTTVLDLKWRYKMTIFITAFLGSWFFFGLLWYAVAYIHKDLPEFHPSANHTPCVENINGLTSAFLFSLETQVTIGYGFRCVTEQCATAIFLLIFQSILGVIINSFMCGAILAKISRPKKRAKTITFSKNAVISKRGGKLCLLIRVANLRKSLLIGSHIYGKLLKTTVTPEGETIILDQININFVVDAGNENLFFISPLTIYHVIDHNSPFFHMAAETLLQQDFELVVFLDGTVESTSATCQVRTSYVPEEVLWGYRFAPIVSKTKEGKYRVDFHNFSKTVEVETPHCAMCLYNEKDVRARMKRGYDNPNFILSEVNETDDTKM
# WT yeast gro inh – growth inhibition of WT strain, primary screen, mitochondrial fusion inhibitor project, WT and mutant strains, chemical genetic. 2.1% of 190,000 active. mitochondrial fusion phenotypic screen. AID 1362, 2008. inhibition, % at 10 µM; in the data active = inhibition above about 58%; tested in S. cerevisiae
# A number is an active result; . = inactive; / = not tested or not shown. Compounds with a hit are over-represented: about 12% of the library has one in this group of screens.
SMILES,m-calpain inh,KCC2 mod,Lmaj promast,ROMK mod,WT yeast gro inh
O=C1CCCC/C1=C/NCc1ccccc1,.,.,.,.,.
CC1Oc2ccccc2C=C1/C=N/NC(=O)c1ccccc1O (stereo not drawn),.,.,.,/,71.3
CCOc1cc(Cl)c(S(=O)(=O)NCc2ccccn2)cc1Cl,.,/,98.8,.,.
CC(C)(C)C1CCc2c(C(=O)N/N=C/c3cccs3)csc2C1 (stereo not drawn),.,.,96,.,.
COc1cccc(C2N(c3ccccc3)CCN2c2ccccc2)c1OC,.,.,.,.,.
Cc1ccc([N+](=O)[O-])cc1N=C(c1cccc(Br)c1)N1CCOCC1,.,.,.,.,.
Cn1c(=O)c(Cc2ccccc2)c(O)c2ccccc21,.,.,.,/,.
C=CCNC(=O)C(=O)NCCOc1ccccc1Cl,.,.,.,/,.
COc1ccc(/C=N/N=C2/NC(=O)CC(C(=O)O)S2)cc1 (stereo not drawn),.,.,58,/,.
Cc1ccc(C(C(=O)NCC2CCCO2)N(Cc2ccccc2)C(=O)c2ccc(-c3ccccc3)[nH]2)o1 (stereo not drawn),.,.,53,.,69
CN(C)CC(C)(C)CNS(=O)(=O)c1cccc2nsnc12,.,.,.,.,.
Nc1cc(N)nc(SCC(=O)N2CCc3ccccc32)n1,.,.,.,.,99
CCOC(=O)c1c(CSc2nc(C)cc(C)c2C#N)n(C)c2cc(Br)c(OC(C)=O)cc12,.,.,96.0,/,.
CCC1(C)CC(c2nc(-c3ccc(OC)cc3)cs2)CCS1 (stereo not drawn),.,.,.,.,.
CCCCN(CCCC)CCNC(=O)CSCc1ccc(C)cc1,.,.,83,.,.
O=C(CN1CCN(c2ccc(F)cc2)CC1)Nc1ccccc1[N+](=O)[O-],.,.,.,.,.
CC(On1nnc2ccccc21)C(=O)N1CCN(Cc2ccccc2)CC1 (stereo not drawn),.,.,.,.,.
Cc1ccc(S(=O)(=O)NC(=O)Nc2nccs2)cc1,.,.,/,/,/
CCc1c(C)c(C#N)c2nc3ccccc3n2c1NCCN(C)C,.,.,.,.,.
CCCCNC(=S)N=Nc1c(O)n(Cc2ccccc2)c2ccccc12,.,8.82,.,/,.
O=[N+]([O-])c1ccc(C2(O)CN(c3ccccc3)C3=[N+]2CCS3)cc1 (stereo not drawn),.,.,.,.,.
C=CCN=c1scc(-c2ccco2)n1/N=C/c1ccc(O)c(O)c1O,.,.,/,/,/
CC1CCCC(C)N1C(=O)CSc1nnc(-c2c[nH]c3ccccc23)o1 (stereo not drawn),.,/,.,.,.
CCOC(=O)c1ccc(Oc2c(C)oc3c(CN4CCN(C)CC4)c(O)ccc3c2=O)cc1,.,/,100.0,.,.
NS(=O)(=O)c1ccc(N/N=C2/CCCCC2C2CCCCC2)c([N+](=O)[O-])c1 (stereo not drawn),.,.,.,/,96
SMILES,m-calpain inh,KCC2 mod,Lmaj promast,ROMK mod,WT yeast gro inh
CC(C)CN(CC(C)C)C(=O)COc1ccccc1C(N)=O,.,.,.,.,.
CS(=O)(=O)N1CCN(c2ccccc2NC(=O)c2ccc(-c3ccc(Br)cc3)o2)CC1,.,.,52.9,.,.
O=C(Cn1c(NCCCO)nc2ccccc21)c1ccco1,.,/,.,.,.
O=c1oc(-c2ccccc2NS(=O)(=O)c2ccc3ccccc3c2)nc2ccccc12,.,.,92.1,.,.
CCN(CC)S(=O)(=O)c1cc(C(=O)n2cccn2)c(Cl)cc1Cl,.,/,.,/,.
O=C(c1ccc2c(c1)OCO2)C1CCCN(C2CCN(CCc3ccccc3)CC2)C1 (stereo not drawn),.,/,98.3,.,.
Cc1cccc(C)c1NC(=S)N/N=C/c1ccc(OCCC(C)C)cc1,.,.,.,.,.
CN(Cc1cccc(C(F)(F)F)c1)Cc1nc(-c2cnccn2)no1,.,/,.,.,.
COc1ccc2c(c1)S/C(=C\C(=O)c1ccncc1)N2C,.,.,97,/,.
CC1CCCCC1NC(=O)Cn1cnc2ccccc2c1=O (stereo not drawn),.,.,.,.,.
Cc1nc([N+](=O)[O-])c(Sc2nc3ccccc3[nH]2)n1Cc1ccccc1,.,.,98.6,.,.
COc1ccc(-c2noc(CN3CCN(c4ccccc4F)CC3)n2)cc1OC,.,.,.,/,.
COCCNc1nc(-c2ccc(OC)cc2)c(-c2ccc(OC)cc2)s1,.,.,.,.,.
COc1cc(/C=C(\C#N)c2nc3ccccc3n2C)cc(OC)c1O,.,-6.9,.,-4.1,.
CCCOc1ccc(C(=O)NCC(c2cccs2)N(C)C)cc1 (stereo not drawn),.,.,.,.,.
